This note sets out measurements from PubChem BioAssay (Tox21).

Where “and” joins values, the source holds several entries; their conditions need not be identical. Equal entries are not always repeated. Inconclusive results are not listed. Entries that show only a call come without a potency. Where a structure was tested more than once in an assay, its records may differ in their call. Calls of active or inactive are those of the source. The call rests on the fitted dose curve; in most records, active means well fitted cell-killing curve with a large enough effect in the repeat runs; inconclusive means weak or mixed curves, or effect the other way; inactive means no such curve, though single readings can be large or run the other way.
Potency means the concentration at half of the fitted maximal effect.

A short description of the test: qHTS assay to identify small molecule antagonists of the thyroid receptor (TR) signaling pathway - cell viability counter screen (AID 743064). Further: nearly all actives have a fitted effect of over 50% in size. As to conditions: GH3.TRE-Luc viability, CellTiter-Fluor, 24 h; series mostly up to 70.3 µM. The source says: National Center for Advancing Translational Sciences [NCATS]
NIH Chemical Genomics Center [NCGC]
U.S. Environmental Protection Agency [EPA]
National Institutes of Environmental Health Sciences [NIEHS]
National Toxicology Program [NTP]
U.S. Food and Drug Administration [FDA]
Thyroid receptor (TR), a nuclear hormone receptor, plays an important role in development, proliferation, differentiation, metabolism, brain function, and cardiovascular system. […] To profile the Tox21 10K compound library in TR signaling, a cell-based GH3-TRE-Luc assay (GH3.TRE-Luc cell line, developed by the laboratory of Dr. Albertinka J. Murk, Wageningen University) was used to measure the inhibition of TR. GH3 (rat pituitary tumor) cells stably expressing a TR activity sensor consisting of two TR response elements and a luciferase reporter gene. The cytotoxicity of the Tox21 compound library against the GH3.TRE-Luc cell line was tested in parallel by measuring the cell viability using CellTiter-Fluor assay (Promega, Madison, WI) in the same wells.
Tox21 Assay Protocol Summary:
GH3.TRE-Luc cells were dispensed at 1500 cells/4 uL/well into 1536-well white solid bottom plates using a Multidrop Combi dispenser (Thermo Fisher Scientific Inc., Waltham, MA). After the assay plates were incubated at 37 C for 4 hours, 23 nL of library compound or DMSO controls was transferred to the assay plates by a pintool station (Kalypsys, San Diego, CA), followed by addition of 1 ul of T3 (1 nM, final concentration in the wells) to stimulate TR transactivation. The assay plates were incubated at 37 C for 23.5 h, and then 1 uL of CellTiter-Fluor reagent (Promega, Madision, WI) of measuring cytotoxicity was added to each well using a Bioraptr Flying Reagent Dispenser (FRD) workstation (Beckman Coulter, Indianapolis, IN, USA). The plates were incubated at 37C and 5% CO2 for additional 30 min, and fluorescence intensity was measured by a ViewLux plate reader (PerkinElmer, Shelton, CT).
A general note: qHTS replaces the single test concentration by a dilution series.
As for `C#C[C@]1(O)CC[C@H]2[C@@H]3CCC4=Cc5oncc5C[C@]4(C)[C@H]3CC[C@@]21C`, the Potency entry is “inactive and 61.1 µM (active)”.

For the compound `CC1=CCC(C(C)(C)O)CC1` (stereo not given), the Potency result was “inactive”.

Consider `CC(C)(C)NC(=O)[C@H]1CC[C@H]2[C@@H]3CC[C@H]4NC(=O)C=C[C@]4(C)[C@H]3CC[C@]12C`, for which the Potency entry was “inactive”. For `OC(CCl)CCl` the value was “inactive”; for `C=C(C)C1CC=C(C)CC1` (stereo not given), “inactive”; for `COc1ccc(C(=O)CC(=O)c2ccc(C(C)(C)C)cc2)cc1`, 26.6 µM (active) and 65.8 µM (active).

Regarding `c1ccc2c(c1)Oc1ccccc1S2`, the Potency result was “inactive”. For `CC(=O)C1(C)CC2=C(CCCC2(C)C)CC1C` (stereo not given) the value was “inactive”; for `CNCCCC12CCC(c3ccccc31)c1ccccc12`, 11.9 µM (active) and 4.86 µM (active). The value for `c1ccc2c(c1)c1cccc3ccc4cccc2c4c31` was “inactive”; that for `C=CC(C)(CCC=C(C)C)OC(C)=O` (stereo not given) was “inactive”.

On to `OC1CCCCCCCCCCC1`, for which the Potency entry was “inactive”. The value for `c1ccc2sc(SSN3CCOCC3)nc2c1` was 15.3 µM (active) and 24.3 µM (active); that for `Cc1ccc(C(=O)c2cc(O)c(O)c([N+](=O)[O-])c2)cc1` was “inactive and 61.1 µM (active)”.

For `c1cc(-c2ccncc2)ccn1`, the Potency entry is “inactive”.

Regarding `Nc1ccc(Nc2ccccc2)cc1`, the Potency was 60.4 µM (active) and 30.6 µM (active) and 34.4 µM (active).

For `Cc1cccc(C(=O)O)c1`, the Potency entry was “inactive”. The value for `NC=O` was “inactive”; that for `O=P(O)(O)O` was “inactive”; that for `CCCCOCCOCCO` was “inactive”. For `NNc1ccc(C(=O)O)cc1` the value was “inactive”; for `O=C(O)c1ccccc1Nc1cccc(C(F)(F)F)c1`, “inactive”; for `CN(C)CCN(Cc1cccs1)c1ccccn1`, “inactive”. For `COC(=O)CCC(=O)OC` the value was “inactive”; for `CCCCCCCCCCCO`, “inactive and 30.6 µM (active)”; for `CCCCOCCOCCOCCO`, “inactive”. For the compound `CN1C(C(=O)Nc2ccccn2)=C(O)c2ccccc2S1(=O)=O`, the Potency result is “inactive”. For `C=C(C)C(=O)OCCOC(=O)C(=C)C` the value was “inactive”; for `CCCCc1oc2ccccc2c1C(=O)c1cc(I)c(OCCN(CC)CC)c(I)c1`, 13.3 µM (active) and 26.6 µM (active) and 21.9 µM (active). With `COC(=O)Nc1nc2ccc(S(=O)c3ccccc3)cc2[nH]1` (stereo not given), the Potency entry is “inactive”. For `CCOC(=O)C(C#N)=C(c1ccccc1)c1ccccc1` the value was “inactive”.

Turning to `O=Cc1ccccc1O`, the Potency result was “inactive”. For `Cc1ncc[nH]1` the value was “inactive”. The value for `CCCc1c(OCCCCc2nn[nH]n2)ccc(C(C)=O)c1O` was “inactive”; that for `CCCCC(CC)COC(=O)c1ccc(N(C)C)cc1` (stereo not given) was “inactive”. `Oc1ccc(O)cc1`: the Potency was 26.6 µM (active) and 17.1 µM (active) and 34.4 µM (active). The value for `CC(C)OC=O` was “inactive”. The value for `C/C=C/C(=O)O` was “inactive”; that for `COc1cccc2c1C(=O)c1c(O)c3c(c(O)c1C2=O)C[C@@](O)(C(=O)CO)C[C@@H]3O[C@H]1C[C@H](N)[C@H](O)[C@H](C)O1` was “inactive and 1.68 µM (active) and 122 nM (active)”. The value for `CC(C)=CCCC(C)CCO` (stereo not given) was “inactive”.
